Measurements: PubChem BioAssay (NCI)
Values joined by “and” are separate entries in the source; they are usually repeats but may differ in a detail not shown here. Identical values can stand only once. Compounds without any hit were thinned out: in the full panel of roughly 79,000, 15% have a hit. Some compounds were tested as several samples or in several runs, with calls that do not always agree. Active and inactive are the calls of the source. Rule as the data show it: active = growth inhibition above about 70%; inactive = the rest.

What was measured:
[1] = NCI Yeast Anticancer Drug Screen. Data for the rad52 strain (AID 147);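 also: 0% = growth of vehicle-treated control cultures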; conditions: S. cerevisiae rad52 mutant growth inhibition, stronger effect = higher value
Outline: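 Inhibition of yeast growth, referenced to vehicle controls, was the measured output for a strain with defective DNA damage repair.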

[2] = NCI Yeast Anticancer Drug Screen. Data for the wt1 strain (AID 149);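 also: 0% = growth of vehicle-treated wt1 cultures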; conditions: S. cerevisiae wt1 strain (SPY 50644) growth inhibition, stronger effect = higher value
Outline: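 The wt1 strain was treated with compounds, and growth was compared with vehicle-treated cultures to give inhibition.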

[3] = NCI Yeast Anticancer Drug Screen. Data for the rad50EPP+ strain (AID 151);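 also: 0% = growth of vehicle-treated control cultures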; conditions: S. cerevisiae rad50 mutant strain, stronger effect = higher value
Outline: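 Genetically defined yeast (rad50EPP+, DNA damage repair alteration) is grown with compound, and inhibition of growth is expressed relative to vehicle-treated controls.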

[4] = NCI Yeast Anticancer Drug Screen. Data for the rad50 strain (AID 155);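 also: 0% = growth of vehicle-only cultures of the same strain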; conditions: S. cerevisiae rad50 strain growth inhibition, stronger effect = higher value
Outline: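 Cells are treated with compound, grown, and their growth is then scored against vehicle-only cultures of the same repair-deficient yeast strain.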

[5] = NCI Yeast Anticancer Drug Screen. Data for the mec2-1 strain (AID 157); conditions: S. cerevisiae mec2-1 strain, stronger effect = higher value
Outline: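 Each compound was tested on mec2-1 yeast, a strain altered in DNA damage repair or cell cycle control. Growth inhibition is reported relative to vehicle.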

[6] = NCI Yeast Anticancer Drug Screen. Data for the rad14 strain (AID 159);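 also: 0% = growth of vehicle-treated control cultures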; conditions: S. cerevisiae rad14 strain growth inhibition, stronger effect = higher value
Outline: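 Readout: yeast growth inhibition, referenced to vehicle-only cultures. Strain bears a defined alteration in DNA damage repair.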

[7] = NCI Yeast Anticancer Drug Screen. Data for the sgs1 mgt1 strain (AID 161);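 also: 0% = growth of cultures given vehicle only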; conditions: S. cerevisiae sgs1 mgt1 strain, stronger effect = higher value
Outline: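 Test agents were incubated with a DNA-repair-mutant yeast strain. Growth was then read and compared against vehicle-treated controls.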

[8] = NCI Yeast Anticancer Drug Screen. Data for the CLN2oe strain (AID 163);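 also: 0% = growth of vehicle-only control cultures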; conditions: S. cerevisiae CLN2oe strain, stronger effect = higher value
Outline: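 First, the altered yeast strain was treated with each compound; second, its growth was measured; finally, inhibition was derived by comparison with vehicle controls.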

[9] = NCI Yeast Anticancer Drug Screen. Data for the cln2 rad14 strain (AID 165);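 also: 0% = growth equal to vehicle treated cultures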; conditions: S. cerevisiae cln2 rad14 strain, stronger effect = higher value
Outline: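 Test compounds were added to cln2 rad14 yeast cultures; inhibition of growth was then determined by comparison with vehicle treatment.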

[10] = NCI Yeast Anticancer Drug Screen. Data for the bub3 strain (AID 167); conditions: S. cerevisiae bub3 mutant strain, stronger effect = higher value
Outline: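 Part of a panel of yeast mutants defective in DNA damage repair or cell cycle regulation. Each strain is grown with compound, and inhibition is calculated relative to solvent-treated cultures.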

[11] = NCI Yeast Anticancer Drug Screen. Data for the wt2 strain (AID 169);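 also: 0% = growth of vehicle-treated yeast cultures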; conditions: S. cerevisiae wt2 strain growth inhibition, stronger effect = higher value
Outline: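 The panel's yeast strains carry defined changes in DNA repair or cell cycle genes. Each strain is grown with compound, and growth loss is scored relative to vehicle.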

[12] = NCI Yeast Anticancer Drug Screen. Data for the mlh1 strain (AID 171);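 also: 0% = growth of vehicle-treated control cultures of the same strain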; conditions: S. cerevisiae mlh1 strain growth inhibition, stronger effect = higher value
Outline: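 Inhibition values reflect reduced yeast growth in the presence of compound, referenced to vehicle controls, using a strain chosen for its alteration in DNA repair or cell cycle control.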

[13] = NCI Yeast Anticancer Drug Screen. Data for the sgs1 strain (AID 173);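 also: 0% = growth of vehicle-only control cultures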; conditions: S. cerevisiae sgs1 mutant, stronger effect = higher value
Outline: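 Vehicle-treated cultures served as reference for growth inhibition of a yeast strain altered in DNA damage repair or cell cycle control after compound exposure.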

[14] = NCI Yeast Anticancer Drug Screen. Data for the mlh1 rad18 strain (AID 175); conditions: S. cerevisiae mlh1 rad18 strain growth inhibition, stronger effect = higher value
Outline: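 Inhibition values reflect reduced growth of mutant yeast versus vehicle-treated controls following compound exposure; the mutations affect DNA damage repair.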

[15] = NCI Yeast Anticancer Drug Screen. Data for the rad18 strain (AID 177); conditions: S. cerevisiae rad18 mutant growth inhibition, stronger effect = higher value
Outline: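 Steps: expose repair-mutant yeast to compound; measure growth; express as inhibition relative to vehicle control.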

[16] = at 5.0 µM (retest, dose inferred, filed as 0.5)
[17] = at 50.0 µM (retest, dose inferred, filed as 5.0)

Measured: growth inhibition

CCc1[nH]nc(C(N)=O)c1N=NN(C)C
inactive: [1]; at 1.2 µM 3% | [1]; at 3.7 µM 20% | [1]; at 11.0 µM 66% | [2]; at 1.2 µM -6% | [2]; at 3.7 µM -4% | [2]; at 11.0 µM -7% | [2]; at 33.0 µM -5% | [2]; at 100.0 µM 1% | [3]; at 1.2 µM 0% | [3]; at 3.7 µM 12% | [3]; at 11.0 µM 27% | [3]; at 33.0 µM 69% | [4]; at 1.2 µM -4% | [4]; at 3.7 µM 5% | [4]; [16] -118% | [4]; at 11.0 µM 49% | [5]; at 1.2 µM 3% | [5]; at 3.7 µM -1% | [5]; [16] -46% | [5]; at 11.0 µM 7% | [5]; at 33.0 µM 25% | [5]; [17] 11% | [5]; at 50.0 µM 17.7% | [6]; at 1.2 µM -1% | [6]; at 3.7 µM -3% | [6]; at 11.0 µM 3% | [6]; at 33.0 µM 13% | [6]; at 100.0 µM 41% | [7]; [16] -57% | [7]; [17] 14% | [7]; at 50.0 µM 12.8% | [8]; at 1.2 µM -2% | [8]; at 3.7 µM -3% | [8]; at 11.0 µM 0% | [8]; at 33.0 µM 1% | [8]; at 100.0 µM 18% | [9]; [16] -53% | [9]; [17] -35% | [9]; at 50.0 µM 21.1% | [10]; at 1.2 µM -9% | [10]; at 3.7 µM -5% | [10]; [16] -66% | [10]; at 11.0 µM -3% | [10]; at 33.0 µM -6% | [10]; [17] -84% | [10]; at 50.0 µM -15.4% | [10]; at 100.0 µM 14% | [11]; at 1.2 µM -1% | [11]; at 3.7 µM 0% | [11]; at 11.0 µM -1% | [11]; at 33.0 µM 0% | [11]; at 100.0 µM 11% | [12]; at 1.2 µM 4% | [12]; at 3.7 µM -4% | [12]; at 11.0 µM -2% | [12]; at 33.0 µM 6% | [12]; at 100.0 µM 21% | [13]; at 1.2 µM 0% | [13]; at 3.7 µM -5% | [13]; at 11.0 µM 15% | [13]; at 33.0 µM 53% | [14]; [16] -126% | [14]; [17] 1% | [15]; at 1.2 µM 1% | [15]; at 3.7 µM 6% | [15]; at 11.0 µM 28%
active: [1]; at 33.0 µM 97% | [1]; at 100.0 µM 97% | [3]; at 100.0 µM 95% | [4]; at 33.0 µM 90% | [4]; [17] 85% | [4]; at 50.0 µM 90.1% | [4]; at 100.0 µM 97% | [5]; at 100.0 µM 94% | [13]; at 100.0 µM 88% | [14]; at 50.0 µM 70.7% | [15]; at 33.0 µM 85% | [15]; at 100.0 µM 96%

N#C/C(=C\c1ccccc1)c1ccccc1F
active: [4]; [17] 89% | [7]; [17] 90% | [10]; [17] 88% | [14]; [17] 96%
inactive: [1]; at 1.2 µM -1% | [1]; at 3.7 µM -3% | [1]; at 11.0 µM -2% | [1]; at 33.0 µM -1% | [1]; at 100.0 µM 3% | [2]; at 1.2 µM 1% | [2]; at 3.7 µM 1% | [2]; at 11.0 µM 2% | [2]; at 33.0 µM 1% | [2]; at 100.0 µM 1% | [3]; at 1.2 µM 2% | [3]; at 3.7 µM 2% | [3]; at 11.0 µM 9% | [3]; at 33.0 µM 16% | [3]; at 100.0 µM 21% | [4]; at 1.2 µM -4% | [4]; at 3.7 µM 3% | [4]; [16] 6% | [4]; at 11.0 µM -2% | [4]; at 33.0 µM 2% | [4]; at 50.0 µM 44.1% | [4]; at 100.0 µM 10% | [5]; at 1.2 µM 2% | [5]; at 3.7 µM 0% | [5]; [16] -11% | [5]; at 11.0 µM 4% | [5]; at 33.0 µM -4% | [5]; [17] 69% | [5]; at 50.0 µM 41.7% | [5]; at 100.0 µM -4% | [6]; at 1.2 µM -2% | [6]; at 3.7 µM -1% | [6]; at 11.0 µM 1% | [6]; at 33.0 µM 1% | [6]; at 100.0 µM 5% | [7]; [16] -8% | [7]; at 50.0 µM 45.9% | [8]; at 1.2 µM 13% | [8]; at 3.7 µM 9% | [8]; at 11.0 µM 11% | [8]; at 33.0 µM 14% | [8]; at 100.0 µM 8% | [9]; [16] -10% | [9]; [17] 17% | [9]; at 50.0 µM 6.15% | [10]; at 1.2 µM -31% | [10]; at 3.7 µM -21% | [10]; [16] -17% | [10]; at 11.0 µM -6% | [10]; at 33.0 µM -10% | [10]; at 50.0 µM 34.9% | [10]; at 100.0 µM -7% | [11]; at 1.2 µM -3% | [11]; at 3.7 µM -2% | [11]; at 11.0 µM -1% | [11]; at 33.0 µM -1% | [11]; at 100.0 µM 4% | [12]; at 1.2 µM -1% | [12]; at 3.7 µM 2% | [12]; at 11.0 µM 0% | [12]; at 33.0 µM -6% | [12]; at 100.0 µM 10% | [13]; at 1.2 µM -1% | [13]; at 3.7 µM -1% | [13]; at 11.0 µM 1% | [13]; at 33.0 µM 1% | [13]; at 100.0 µM 2% | [14]; [16] 22% | [14]; at 50.0 µM 67% | [15]; at 1.2 µM -2% | [15]; at 3.7 µM -5% | [15]; at 11.0 µM -7% | [15]; at 33.0 µM -14% | [15]; at 100.0 µM -15%

CC(C)c1cccc(O)c(=O)c1
inactive: [1]; at 1.2 µM 2% | [1]; at 3.7 µM -3% | [1]; at 11.0 µM 0% | [1]; at 33.0 µM 18% | [2]; at 1.2 µM -1% | [2]; at 3.7 µM -1% | [2]; at 11.0 µM -1% | [2]; at 33.0 µM 38% | [3]; at 1.2 µM 5% | [3]; at 3.7 µM 8% | [3]; at 11.0 µM -20% | [3]; at 33.0 µM 13% | [4]; at 1.2 µM -7% | [4]; at 3.7 µM -9% | [4]; [16] -1% and 2% | [4]; at 11.0 µM -8% | [4]; at 33.0 µM 27% | [5]; at 1.2 µM -1% | [5]; at 3.7 µM 2% | [5]; [16] -43% and 0% | [5]; at 11.0 µM 6% | [5]; at 33.0 µM 47% | [6]; at 1.2 µM 6% | [6]; at 3.7 µM 4% | [6]; at 11.0 µM 9% | [7]; [16] -2% and 9% | [8]; at 1.2 µM 3% | [8]; at 3.7 µM 4% | [8]; at 11.0 µM 2% | [8]; at 33.0 µM 25% | [9]; [16] -4% and 4% | [10]; at 1.2 µM 5% | [10]; at 3.7 µM -2% | [10]; [16] -7% and 0% | [10]; at 11.0 µM -4% | [10]; at 33.0 µM 13% | [11]; at 1.2 µM 9% | [11]; at 3.7 µM 14% | [11]; at 11.0 µM 13%
active: [1]; at 100.0 µM 99% | [2]; at 100.0 µM 98% | [3]; at 100.0 µM 98% | [4]; at 50.0 µM 98.5% and 92.5% | [4]; at 100.0 µM 98% | [5]; at 50.0 µM 99% and 94.2% | [5]; at 100.0 µM 98% | [6]; at 33.0 µM 74% | [6]; at 100.0 µM 99% | [7]; at 50.0 µM 93.9% and 93.2% | [8]; at 100.0 µM 98% | [9]; at 50.0 µM 96.3% and 89.7% | [10]; at 50.0 µM 99.3% and 93.2% | [10]; at 100.0 µM 98% | [11]; at 33.0 µM 70% | [11]; at 100.0 µM 99%
12% (inactive) and 99% (active): [9]; [17]
52% (inactive) and 99% (active): [4]; [17]
36% (inactive) and 99% (active): [7]; [17]
47% (inactive) and 100% (active): [5]; [17]
18% (inactive) and 99% (active): [10]; [17]
